PubChem BioAssay (EPA / NIEHS)
A structure can be active in one record and inactive in another. The source made the active and inactive calls. Rule for the calls: active = hit-call score of the fitted dose curve at least 0.9, where 1 is the maximum; inactive = score below 0.9.

Assays:
[1] = read-out: Thrombomodulin, THBD (gene 7056); experiment: BSK_CASM3C_Thrombomodulin: BioMAP Diversity Plus: CASM3C Assay for Thrombomodulin Biomarker Activity (AID 2283051); conditions: primary human coronary artery smooth muscle cells; actives raise or lower the signal;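 note: thrombomodulin protein level measured by ELISA 24 h after dosing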
[2] = read-out: Tissue Factor, F3 (gene 2152); experiment: BSK_CASM3C_TissueFactor: BioMAP Diversity Plus: CASM3C Assay for Tissue Factor Biomarker Activity (AID 2283052); conditions: primary human coronary artery smooth muscle cells; actives raise or lower the signal;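 note: cell surface tissue factor protein level read by ELISA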
[3] = read-out: Interferon-gamma inducible Protein 10 (IP10), CXCL10 (gene 3627); experiment: BSK_hDFCGF_IP10: BioMAP Diversity Plus: hDFCGF Assay for Interferon-gamma inducible Protein 10 (IP10) Biomarker Activity (AID 2283053); conditions: primary human foreskin fibroblasts; actives raise or lower the signal
In short: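 Primary foreskin fibroblasts, human; 24 h compound exposure; IP-10 by ELISA; bidirectional fit vs DMSO.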

[4] = read-out: Urokinase-type plasminogen activator receptor (uPAR), PLAUR (gene 5329); experiment: BSK_CASM3C_uPAR: BioMAP Diversity Plus: CASM3C Assay for Urokinase-type plasminogen activator receptor (uPAR) Biomarker Activity (AID 2283054); conditions: primary human coronary artery smooth muscle cells; actives raise or lower the signal;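 note: cell-surface uPAR protein level quantified by ELISA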
[5] = read-out: Vascular cell adhesion molecule 1 (VCAM1), VCAM1 (gene 7412); experiment: BSK_CASM3C_VCAM1: BioMAP Diversity Plus: CASM3C Assay for Vascular cell adhesion molecule 1 (VCAM1) Biomarker Activity (AID 2283055); conditions: primary human coronary artery smooth muscle cells; actives raise or lower the signal;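 note: VCAM-1 protein level quantified by ELISA on the cells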
[6] = read-out: Collagen III, COL3A1 (gene 1281); experiment: BSK_hDFCGF_CollagenIII: BioMAP Diversity Plus: hDFCGF Assay for Collagen III Biomarker Activity (AID 2283056); conditions: primary human foreskin fibroblasts; actives raise or lower the signal
In short: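 Human foreskin primary fibroblasts were exposed to test chemicals for 24 h, after which collagen III was quantified by ELISA. Activity was fitted bidirectionally against DMSO as negative control and baseline.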

[7] = read-out: Epidermal growth factor receptor (EGFR), EGFR (gene 1956); experiment: BSK_hDFCGF_EGFR: BioMAP Diversity Plus: hDFCGF Assay for Epidermal growth factor receptor (EGFR) Biomarker Activity (AID 2283057); conditions: primary human foreskin fibroblasts; actives raise or lower the signal
In short: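 hDFCGF system, primary human foreskin fibroblasts; compound 24 h; EGFR measured by ELISA; DMSO = negative control/baseline; bidirectional fitting.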

[8] = read-out: Interleukin-8 (IL8), CXCL8 (gene 3576); experiment: BSK_hDFCGF_IL8: BioMAP Diversity Plus: hDFCGF Assay for Interleukin-8 (IL8) Biomarker Activity (AID 2283058); conditions: primary human foreskin fibroblasts; actives raise or lower the signal
In short: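 hDFCGF human dermal fibroblasts; 24 h chemical exposure; IL-8 by ELISA; bidirectional curve fit vs DMSO baseline; gain or loss of signal scored.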

[9] = BSK_hDFCGF_Proliferation: Cell Proliferation Assessment in the BioMAP Diversity Plus: hDFCGF Assay (AID 2283059); conditions: primary human foreskin fibroblasts;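 note: curves fitted for both rise and fall of signal versus DMSO baseline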
In short: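 Total protein read at 560 nm after 0.1% SRB staining of TCA-fixed human skin fibroblasts, […]. Activity is fitted in both directions relative to DMSO as baseline.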

[10] = read-out: Macrophage colony-stimulating factor (MCSF), CSF1 (gene 1435); experiment: BSK_hDFCGF_MCSF: BioMAP Diversity Plus: hDFCGF Assay for Macrophage colony-stimulating factor (MCSF) Biomarker Activity (AID 2283060); conditions: primary human foreskin fibroblasts; actives raise or lower the signal
In short: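 Human foreskin primary fibroblasts were treated with test chemical for 24 h, and M-CSF was then measured by ELISA. Data were fitted bidirectionally against DMSO as the negative control and activity baseline.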

[11] = BSK_hDFCGF_SRB: Viability Assessment in the BioMAP Diversity Plus: hDFCGF Assay (AID 2283061); conditions: primary human foreskin fibroblasts;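 note: cells exposed to compound for 24 h before the read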
In short: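 Human foreskin primary fibroblasts were treated with compound and assessed 24 h after dosing. Total protein was measured by sulforhodamine B staining (0.1% SRB after 10% TCA fixation, 560 nm read) as a cytotoxicity marker, with bidirectional fitting against DMSO baseline.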

[12] = read-out: Monokine induced gamma interferon (MIG), CXCL9 (gene 4283); experiment: BSK_hDFCGF_MIG: BioMAP Diversity Plus: hDFCGF Assay for Monokine induced gamma interferon (MIG) Biomarker Activity (AID 2283063); conditions: primary human foreskin fibroblasts; actives raise or lower the signal
In short: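 ELISA read-out of MIG from primary human dermal fibroblasts 24 h post-dosing. Gain or loss of signal fitted bidirectionally, DMSO as baseline.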

[13] = read-out: Matrix Metallopeptidase 1 (MMP1), MMP1 (gene 4312); experiment: BSK_hDFCGF_MMP1: BioMAP Diversity Plus: hDFCGF Assay for Matrix Metallopeptidase 1 (MMP1) Biomarker Activity (AID 2283064); conditions: primary human foreskin fibroblasts; actives raise or lower the signal
In short: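 hDFCGF primary fibroblasts (human foreskin); chemical added; 24 h; MMP1 by ELISA; bidirectional fit vs DMSO.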

[14] = read-out: Vascular cell adhesion molecule 1 (VCAM1), VCAM1 (gene 7412); experiment: BSK_hDFCGF_VCAM1: BioMAP Diversity Plus: hDFCGF Assay for Vascular cell adhesion molecule 1 (VCAM1) Biomarker Activity (AID 2283065); conditions: primary human foreskin fibroblasts; actives raise or lower the signal;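 for AC50: VCAM-1 protein level quantified by ELISA after 24 h chemical exposure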
In short: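 Primary human foreskin fibroblasts (hDFCGF system) were dosed with chemical and VCAM-1 was measured by ELISA 24 h later. Bidirectional curve fitting used DMSO as negative control and activity baseline.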

[15] = read-out: Plasminogen activator inhibitor-1 (PAI1), SERPINE1 (gene 5054); experiment: BSK_hDFCGF_PAI1: BioMAP Diversity Plus: hDFCGF Assay for Plasminogen activator inhibitor-1 (PAI1) Biomarker Activity (AID 2283066); conditions: primary human foreskin fibroblasts; actives raise or lower the signal
In short: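 Primary dermal fibroblasts (human foreskin), hDFCGF system; compound 24 h; PAI-1 by ELISA; bidirectional fit vs DMSO control.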

[16] = read-out: Intercellular Adhesion Molecule 1 (ICAM1), ICAM1 (gene 3383); experiment: BSK_KF3CT_ICAM1: BioMAP Diversity Plus: KF3CT Assay for Intercellular Adhesion Molecule 1 (ICAM1) Biomarker Activity (AID 2283067); conditions: primary human keratinocytes with fibroblasts; actives raise or lower the signal
In short: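 Human keratinocyte plus foreskin fibroblast primary co-culture was exposed to chemical for 24 h. ICAM-1 was then quantified by ELISA, and the data were fit bidirectionally against DMSO as the negative control and baseline.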

[17] = read-out: Interferon-gamma inducible Protein 10 (IP10), CXCL10 (gene 3627); experiment: BSK_KF3CT_IP10: BioMAP Diversity Plus: KF3CT Assay for Interferon-gamma inducible Protein 10 (IP10) Biomarker Activity (AID 2283068); conditions: primary human keratinocytes with fibroblasts; actives raise or lower the signal
In short: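 Human keratinocyte plus foreskin fibroblast primary co-culture exposed to test chemical for 24 h; IP-10 measured by ELISA. Concentration-response fitted bidirectionally against DMSO control as baseline.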

[18] = read-out: Interleukin-1 alpha (IL1a), IL1A (gene 3552); experiment: BSK_KF3CT_IL1a: BioMAP Diversity Plus: KF3CT Assay for Interleukin-1 alpha (IL1a) Biomarker Activity (AID 2283070); conditions: primary human keratinocytes with fibroblasts; actives raise or lower the signal
In short: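 Chemicals were dosed onto co-cultured human keratinocytes and foreskin fibroblasts, IL-1a was quantified by ELISA at 24 h, and activity was fitted in both directions relative to DMSO controls.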

[19] = read-out: TIMP metallopeptidase inhibitor 1 (TIMP1), TIMP1 (gene 7076); experiment: BSK_hDFCGF_TIMP1: BioMAP Diversity Plus: hDFCGF Assay for TIMP metallopeptidase inhibitor 1 (TIMP1) Biomarker Activity (AID 2283062); conditions: primary human foreskin fibroblasts; actives raise or lower the signal
In short: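 Primary human foreskin fibroblasts in the hDFCGF system were dosed with compound for 24 h, then TIMP-1 was measured by ELISA. Activity was fitted bidirectionally relative to DMSO control; parallel SRB staining assessed cytotoxicity.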

[20] = BSK_KF3CT_SRB: Viability Assessment in the BioMAP Diversity Plus: KF3CT Assay (AID 2283069); conditions: primary human keratinocytes with fibroblasts;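 note: fitted for both signal gain and loss against DMSO baseline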
In short: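 Keratinocytes co-cultured with foreskin fibroblasts (human primary); chemical added, 24 h; fix 10% TCA, stain 0.1% SRB, A560. Bidirectional fit vs DMSO.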

Measured: AC50

O=C(O)c1cn(-c2ccc(F)cc2)c2cc(N3CCNCC3)c(F)cc2c1=O
not listed: [19] | [20]
inactive: all other assays above

CC(C)Oc1ccccc1O
active: [9] 20 µM
not listed: [7] | [20]
inactive: all other assays above

CC(C)(COC(=O)c1ccccc1)COC(=O)c1ccccc1
active: [6] 16.7 µM | [9] 32.1 µM | [10] 20 µM | [11] 31.5 µM | [14] 16.1 µM | [15] 32.9 µM
not listed: [19]
inactive: all other assays above

Nc1cc([N+](=O)[O-])ccc1Cl
not listed: [19] | [20]
inactive: all other assays above

O=C1OC2(c3cc(Br)c(O)c(Br)c3Oc3c2cc(Br)c(O)c3Br)c2c(Cl)c(Cl)c(Cl)c(Cl)c21
inactive: [1] | [2] | [4]
active: [3] 20.8 µM | [5] 9.53 µM | [6] 4.38 µM | [7] 1.96 µM | [8] 22 µM | [9] 4.03 µM | [10] 1.56 µM | [11] 6.54 µM | [12] 11.6 µM | [13] 3.42 µM | [14] 4.38 µM | [15] 2.43 µM | [16] 8.86 µM | [17] 7.41 µM | [18] 3.69 µM

CC[Si](OC(C)=O)(OC(C)=O)OC(C)=O
inactive: [1] | [2] | [3] | [4] | [5] | [6] | [7] | [8] | [9] | [10] | [11] | [19] | [12] | [13] | [14] | [15] | [16] | [17] | [18]
active: [6] 5.47 µM | [9] 16.1 µM
